In the library only some 2.4% were active in any assay of this set; here they are far more common.
POLK inh – blocks human DNA polymerase kappa activity | Q9UBT6 | purified Pol kappa, fluorescent DNA synthesis assay, 10 min | Potency, µM (series often up to 107 µM), for inactives: at the top dose activity, negative = inhibition, hits mostly inhibitors | hit rate 0.53% among 400,000; note: % is set by controls: 0 for no effect and ±100 for the full control effect
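50 nM final substrate added after 15 min RT preincubation of 10 nM Pol kappa with compound; fluorescence read at 0 and 10 min.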
POLB inh – inhibitors of human DNA polymerase beta. P06746. Pol beta primer extension/strand displacement, fluorescence kinetic. Potency, µM (series often up to 114 µM), without a hit: top-dose activity change, negative = inhibition, hits mostly inhibitors. hit rate 1.3% among 340,000; note: % is set by controls: 0 for no effect and ±100 for the full control effect
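Curves were derived by four-parameter Hill fits of normalized qHTS data. The kinetic fluorescent primer-extension read was taken at 0 and 10 min after 50 nM substrate, following a 15 min room-temperature preincubation of 10 nM enzyme with compounds.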
Pol eta inh – blocks human DNA polymerase eta activity; Q9Y253; recombinant Pol eta, fluorescent DNA replication assay; Potency, µM (titrated, usually from 114 µM), inactives show at the top dose activity change, negative = inhibition, usual class: inhibitors; hit rate 1.2% among 390,000; AID 588591; note: % is set by controls: 0 for no effect and ±100 for the full control effect
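Fluorescent replication assay: 50 nM final substrate added after a 15 min room-temperature compound preincubation with 10 nM enzyme. Signal taken at 0 min and again at 10 min.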
FEN1 inh – inhibitors of human flap endonuclease 1; P39748; Recombinant FEN1 flap cleavage, fluorescence, 15 min; Potency, µM (doses to about 114 µM), inactives show at the top dose activity change, negative = inhibition, hits mostly inhibitors; hit rate 0.35% among 390,000; AID 588795; note: % is set by controls: 0 for no effect and ±100 for the full control effect; nearly all actives have a fitted effect of over 65% in size
Target sequence (P39748 whole entry, looked up): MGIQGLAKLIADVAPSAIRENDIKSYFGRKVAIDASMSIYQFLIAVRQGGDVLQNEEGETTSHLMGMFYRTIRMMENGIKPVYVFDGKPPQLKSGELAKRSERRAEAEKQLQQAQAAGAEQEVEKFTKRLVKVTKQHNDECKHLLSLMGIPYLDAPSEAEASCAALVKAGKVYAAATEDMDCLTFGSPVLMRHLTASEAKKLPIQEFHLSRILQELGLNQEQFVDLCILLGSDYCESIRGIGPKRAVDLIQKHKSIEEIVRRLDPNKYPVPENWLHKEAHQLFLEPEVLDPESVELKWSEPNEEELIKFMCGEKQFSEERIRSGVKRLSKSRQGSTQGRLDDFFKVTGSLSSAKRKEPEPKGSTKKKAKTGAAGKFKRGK
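Potency values derive from four-parameter Hill fits of normalized qHTS data. The reaction used 10 nM FEN1 preincubated 15 min at room temperature with compound, then 50 nM DNA substrate, read at 0 and 15 min.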
POLI inh – DNA polymerase iota (human) inhibition; Q9UNA4; AID 588590; hit rate 1% among 390,000; Pol iota fluorescent replication assay, 10 min; Potency, µM (series often up to 115 µM), for inactives: top-dose activity, negative = inhibition, hits mostly inhibitors
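Fluorescent replication assay read twice, at 0 min and 10 min after adding 50 nM (final) substrate. Enzyme (10 nM) and compounds were first incubated 15 min at room temperature; enzyme-free buffer wells were negative controls.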
WRN helicase inh – WRN helicase (human) inhibition. WRN helicase unwinding, fluorescent forked duplex, kinetic. hit rate 0.46% among 360,000. Potency, µM (titrated, usually from 114 µM), for the others: top-dose activity change, negative = inhibition, usual class: inhibitors; note: % is set by controls: 0 for no effect and ±100 for the full control effect; nearly all actives have a fitted effect of over 55% in size
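WRN at 20 nM final preincubated with compound 15 min at room temperature; reaction started with 100 nM fluorophore/quencher forked duplex oligonucleotide and 2 mM ATP final. Unwinding followed kinetically by red fluorescence (ex 525, em 598 nm).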
An asterisk follows results filed as active; ? = inconclusive; . = not tested or not shown; [ ] = another dose, or the depositor's remark. Calls come from the whole dose curve; as a rule, active = well fitted curve in the direction sought with a large enough effect; inconclusive = small, poorly fitted or top-dose-only effect, or another doubt; inactive = no such curve, though single readings can be large; an effect the other way counts as inactive or inconclusive. Potency is the fitted concentration of half-maximal effect.

SMILES	POLK inh	POLB inh	Pol eta inh	FEN1 inh	POLI inh	WRN helicase inh
C[N+]1(CC(=O)c2c3ccccc3cc3ccccc23)CCOCC1	7%	.	.	9%	0%	.
CCN(CCCCCCN)c1ccc2c(=O)[nH][nH]c(=O)c2c1	-5%	-27%	79µM*	3%	46%	0%[11.6 µM]
CCOc1ccc(NC(=O)CC2C(=O)OCCN2CC)cc1 (stereo not drawn)	3%	17%	-11%	-9%	?	.
O=C1c2ccc(-c3ccc(F)cc3OCc3ccccc3)cc2S(=O)(=O)c2cccc(C(=O)N3CCN(c4ncc(Br)cn4)CC3)c21	-7%	.	7%	9%	-18%	4%
CCOc1ccc(Nc2nc(N)c(C(=O)c3ccccc3Cl)s2)cc1	-15%	-18%	-24%	-2%	-2%	.
CCOCCCn1c(=N)c(C(N)=S)cc2c(=O)n3cccc(C)c3nc21	0%	-23%	-5%	-25%	?	-27%
Cc1cc(C)n(-c2nc(N(c3ccccc3)c3ccccc3)nc(-n3nc(C)cc3C)n2)n1	3%	-8%	-14%	-23%	7%	-11%
O=C1/C(=C\c2ccco2)CCC/C1=C\c1ccco1	8.9µM*	7.1µM*	?	?	2.8µM*	16µM*
NC(=O)c1cc[n+](CC2=C(C(=O)O)N3C(=O)[C@@H](NC(=O)[C@H](c4ccccc4)S(=O)(=O)[O-])[C@@H]3SC2)cc1	4.2µM*	.	.	.	.	.
O=S(=O)(Cc1noc(-c2ccc(Cl)cc2)n1)Cc1ccco1	?	14µM*	-2%	-16%	50µM*	-19%
C#CCOCCOCCOCCNc1nc(N2CCN(C(=O)Cn3cc(CCCN=C(N)N)nn3)CC2)nc(N2CCN(C(=O)[C@H]([C@@H](C)CC)n3cc(CCC(=O)O)nn3)CC2)n1	1%	-1%	3%	2%	89µM*	12%
Cc1nn(Cc2ccc(Cl)c(Cl)c2)c(C)c1NC(=O)c1cc(-c2ccco2)on1	-24%	45µM*	-4%	2%	12%	-10%
Cc1noc(C)c1CSc1nc2ccccc2nc1NS(=O)(=O)c1ccc(Cl)cc1	-9%	3%	79µM*	-8%	?	-24%
O=C(Nc1ccc(NC(=O)c2ccc(Cl)cc2Cl)cc1)c1ccc2c(c1)OCO2	1%	60%	-7%	4%	37%	19%
O=C(CSc1oc(-c2ccco2)nc1S(=O)(=O)c1ccc(Br)cc1)c1ccc(Cl)cc1	?	12%	-3%	-36%	89µM*	.
COc1ccc(-c2nc3cnc(N4CCN(C)CC4)nc3n(Cc3ccc(F)cc3)c2=O)cc1	4%[60.1 µM]	.	.	.	.	.
O=C(CCc1nc2sc3c(c2c(=O)[nH]1)CCCC3)NCCc1ccc(F)cc1	-17%	22µM*	?	-2%	?	-12%
CC(C)CNC(=O)COC(=O)c1c2c(nc3ccccc13)/C(=C/c1cccs1)CC2	-8%	18µM*	?	6%	?	-28%[57.1 µM]
Cc1c(Cl)cccc1NC(=O)CSc1nc2ncccc2o1	-1%	-1%	-12%	4%	-5%	.
CCOc1ccc2nc(NC(=O)c3nc(SCc4ccccc4F)ncc3Cl)sc2c1	3%	33%	-14%	-3%	19%	.
CCOc1[nH]c(/N=C/c2ccco2)c(C#N)c1C#N	?	12%	14µM*	-10%	?	-20%[57.1 µM]
COC(=O)c1c(C)sc(-c2c(-c3ccc(F)cc3)[nH]c3[nH]c(=O)[nH]c(=O)c23)c1O	?	56µM*	.	-1%	?	.
CC1CCCCC12NC(=O)N(Cc1cc(=O)n3ccsc3n1)C2=O (stereo not drawn)	-13%	?	-4%	-14%	79µM*	-9%
COc1ccc2nc(N=Nc3ccc(N(C)C)cc3)sc2c1	-4%	-1%	5%	-5%	1%	-3%
O=c1c2c3c(sc2nc2n1CCCCC2)CCC3	6%	32µM*	-12%	-10%	11%	3%
SMILES	POLK inh	POLB inh	Pol eta inh	FEN1 inh	POLI inh	WRN helicase inh
COc1ccc(/C=N/NC(=O)c2[nH]nc3c2CCc2ccccc2-3)cc1OC	?	11µM*	?	?	-52%	-15%
COc1ccc(-c2cc3ncc(C)n3c(Nc3ncccc3C(N)=O)n2)cc1OC	-15%[60.1 µM]	.	.	?	.	.
Cc1c(Cl)sn(-c2ccc(Cl)cc2)c1=O	-6%	-1%	5%	?	64%	16µM*
C=CCc1cccc2cc(-c3nc4ccc(C)cc4[nH]3)c(=O)oc12	-7%[60.1 µM]	7%	.	?	?	.
Cc1ccc(NC(=O)NNC(=O)COc2ccc3ccccc3c2)cc1	-19%	79µM*	-1%	-5%	?	-33%
COc1ccc(/C=C/c2nnc(NC(=O)COc3ccc(Cl)cc3)s2)cc1	-15%	.	.	1%	-4%	.
Cc1ccc(S(=O)(=O)N2CCN(c3nc(-n4ccnc4)nc4ccccc34)CC2)cc1	-6%	.	.	-13%	?	.
CC(C)COc1ccc(C(=O)Nc2onc3c2CCCC3)cc1	6%	0%	-21%	3%	15%	.
COC(=O)c1cc(N=Nc2c(C)[nH]c3ccccc23)cc(C(=O)OC)c1	-11%	4%	-6%	-10%	-22%	3%
Cc1ccc(SCC(CC(C)C)N2CCN(C)CCC2=O)cc1 (stereo not drawn)	3%	.	.	-11%	1%	.
CCCCNC(=O)c1ccc(Cn2c(=S)[nH]c3c([nH]c4ccc(OC)cc43)c2=O)cc1	-13%	?	?	-16%	12%	-30%
NC(=O)[C@@H]1CC2(CC(c3cccc(NC(=O)[C@H]4CCC(=O)N4)c3)=NO2)CN1C(=O)c1ccc(Cl)cc1 (stereo partly drawn)	-2%	-16%	-14%	-7%	-17%	11%
CN(C)c1ccc(C=Nc2ccccc2C(N)=O)cc1	-11%	-4%	-3%	6%	89µM*	-4%
Cc1nc(N=Nc2cc(S(=O)(=O)O)c3cc([N+](=O)[O-])cc(S(=O)(=O)O)c3c2)c(COP(=O)(O)O)c(C=O)c1O	9.5µM*	2.8µM*	0.63µM*	7.5µM*	5µM*	.
O=C(Nc1cccnc1)c1ccc2nc(-c3ccccc3)c(-c3ccccc3)nc2c1	-1%	22%	-8%	-18%	-19%	-8%
COc1cc(/C=C2/C(=O)NN(c3ccc(Cl)cc3)C2=O)ccc1OC(=O)c1ccco1	-22%	?	28µM*	-10%	-19%	40µM*
CCN1CCc2c(sc(NC(=O)CSc3ccccc3)c2-c2nc3ccccc3s2)C1	-6%	2%	-10%	4%	-9%	.

Screening results (PubChem BioAssay)
